{"source": "ChEMBL document CHEMBL3988442", "about": "“University of Dundee, Small-Polar-MMV Screening Library” (2021)", "note": "Screen size: about 38,000 compounds; about 1,200 (3.2%) showed an effect of 50% or more. The median lay at about -58%. Shown is part of a subset that was picked to be rich in strong results."}
{"tested_on": "Plasmodium falciparum", "experiment": "Calibr Malaria Delayed Death Assay SOP", "format": "functional, organism-based", "set-up": "scale not given: in the data most compounds retested in dose-response had high values", "details": "concentration 4.99e-06 (unit not given; other assays of the set use mol/L)", "units": {"Percent Effect": "%"}}
{"smiles": "Cc1cnn(C2CN(CC(=O)NCCc3cccs3)C2)c1", "Percent Effect": -35.32}
{"smiles": "CN(Cc1cccnc1)[C@@H]1CN(Cc2nccn2C)[C@@H]2CCCO[C@H]12.O=C(O)C(F)(F)F.O=C(O)C(F)(F)F.O=C(O)C(F)(F)F.O=C(O)C(F)(F)F", "Percent Effect": -14.02}
{"smiles": "CN(C)c1nc(N)nc(CN2CCC(c3nc4ccccc4o3)CC2)n1", "Percent Effect": 8.177}
{"smiles": "CS(=O)(=O)NC1CCN(CCc2ccccc2)CC1", "Percent Effect": -29.4}
{"smiles": "O=C(NCCNC(=O)c1ccc(Br)cc1)c1ccc(O)cc1", "Percent Effect": 27.41}
{"smiles": "C[C@@H]1CN(C(=O)CCN2CCCC2)CC[C@@]1(O)C1CCOCC1", "Percent Effect": -34.11}
{"smiles": "CC(C)n1ccnc1C1CCN(Cc2ccc(Cl)c(F)c2)CC1", "Percent Effect": 33.02}
{"smiles": "COc1ccccc1C(=O)Nc1c(F)c(C(=O)N2CCCC2)nn1C", "Percent Effect": -139.8}
{"smiles": "CC(C)CN1C(=O)CC[C@]12CC[C@@H](NC(=O)NCc1cccnc1)CC2.O=C(O)C(F)(F)F", "Percent Effect": -179.5}
{"smiles": "CC(NS(C)(=O)=O)c1nc(-c2ccc(Br)cc2)no1", "note": "(stereo not drawn)", "Percent Effect": -124.5}
{"smiles": "CCS(=O)(=O)N1CCC2(CN(Cc3ccc(C)o3)C2)C1", "Percent Effect": -57.27}
{"smiles": "COCC(=O)N(Cc1ccc2[nH]ccc2c1)C1CC1", "Percent Effect": -74.09}
{"smiles": "Clc1cccnc1N1CCC(C2CCN(Cc3cccnc3)CC2)C1", "note": "(stereo not drawn)", "Percent Effect": -53.88}
{"smiles": "O=C(CCN1CCCC1C1CCCCC1)N1CCc2sccc2C1", "note": "(stereo not drawn)", "Percent Effect": 58.84}
{"smiles": "O=C(O)C(F)(F)F.O=C(O)C(F)(F)F.O=C(O)CN1CCC(F)(F)C2(CCN(c3ccccc3)C2)C1", "note": "(stereo not drawn)", "Percent Effect": 66.58}
{"smiles": "Cc1cc(C)nc(CN(C)c2nc(C3CCCC3)nc3c2cnn3C)c1", "Percent Effect": -50.46}
{"smiles": "CC(c1ccc(C(F)(F)F)cc1)N1CCN(CCS(C)(=O)=O)CC1", "note": "(stereo not drawn)", "Percent Effect": -72.63}
{"smiles": "COc1ccccc1C(C)NC(=O)NCCC(=O)NC1CCCCC1", "note": "(stereo not drawn)", "Percent Effect": -102.7}
{"smiles": "O=C(NCCN1CCOCC1)C1=NOC2(CCN(Cc3nccs3)C2)C1", "note": "(stereo not drawn)", "Percent Effect": -143.8}
{"smiles": "Cc1oncc1C(=O)NCC1(O)CCc2ccccc2C1", "note": "(stereo not drawn)", "Percent Effect": -85.49}
{"smiles": "CCc1nc(CN2CCCN(C(=O)CCCOC)CC2)cs1", "Percent Effect": -51.29}
{"smiles": "CCCN(C(=O)c1cccnc1)c1nc2c(s1)CCc1c-2cnn1C", "Percent Effect": 81.54}
{"smiles": "Cc1ccc(CNCc2nccn2C)c(OC(C)(C)C)c1", "Percent Effect": 8.3}
{"smiles": "O=C(O)C(F)(F)F.O=C(O)C(F)(F)F.c1cncc(OC[C@]23COC[C@H]2CN(Cc2nccs2)C3)c1", "Percent Effect": -94}
{"smiles": "c1cnc2ccc(C[C@@H]3CC[C@H](CN4CCCOCC4)O3)cc2c1", "Percent Effect": 56.67}
{"smiles": "COc1ccc(NS(=O)(=O)CC2=NC(=O)n3cccc3C2=O)cc1Cl", "Percent Effect": -78.67}
{"smiles": "Cc1ccc(CN2CCN(CC(=O)Nc3ccc4nsnc4c3)CC2)o1", "Percent Effect": -102.5}
{"smiles": "Cc1nn(C)c(C)c1-c1ccnc(N(C)Cc2nc(C(C)C)no2)n1", "Percent Effect": 65.96}
{"smiles": "O=S(=O)(Cc1ccccc1F)Cc1nnnn1C1CC1", "Percent Effect": -164.7}
{"smiles": "Cc1nc(NC(=O)c2nn(-c3ccc(F)cc3C)cc2O)n[nH]1", "Percent Effect": -112}
{"smiles": "CC(C#N)CSc1ccccc1NCC(=O)Nc1ccccc1", "note": "(stereo not drawn)", "Percent Effect": -74.13}
{"smiles": "O=C(NCCN1CCCCC1)c1nc(-c2cccc3[nH]ccc23)no1", "Percent Effect": 15.88}
{"smiles": "CN1CCN([C@H]2COC[C@@H]3CN(Cc4cccnc4)C[C@@H]32)CC1", "Percent Effect": -16.78}
{"smiles": "O=C(c1csc(C2CC2)n1)N1CCCCC1Cn1cccn1", "note": "(stereo not drawn)", "Percent Effect": -84.46}
{"smiles": "Cc1cnc2c(c1NCc1cccs1)c(=O)n(C)c(=O)n2C", "Percent Effect": 3.342}
{"smiles": "c1cc(-c2n[nH]cc2-c2ccnc(N3CCCCCC3)n2)ccn1", "Percent Effect": 76.99}
{"smiles": "COCCC(=O)N(Cc1ccccn1)Cc1ccccc1C", "Percent Effect": -111.9}
{"smiles": "COC(=O)COn1c(SC)nc2ccccc2c1=O", "Percent Effect": -26.25}
{"smiles": "Cn1cncc1CN1CCC2(CC1)CCN2c1ncccn1", "Percent Effect": -81.78}
{"smiles": "CC(C)(C)c1noc(CCC(=O)N2CCN(Cc3ccc(Cl)s3)CC2)n1", "Percent Effect": -118.6}
{"smiles": "CC(NCCNS(=O)(=O)c1cccc(Cl)c1)C1CCOCC1", "note": "(stereo not drawn)", "Percent Effect": 24.26}
{"smiles": "COc1ccc(CN2CCCC2)cc1Oc1cccc(C#N)n1", "Percent Effect": 41.79}
{"smiles": "COc1ccc(CN2C[C@H]3CCC[C@@H](CN(C)C)[C@H]3C2)cn1.O=C(O)C(F)(F)F.O=C(O)C(F)(F)F", "Percent Effect": 48.48}
{"smiles": "CCn1cc(CN2CCCN(C3Cc4ccccc4C3)CC2)c(C)n1", "Percent Effect": -9.026}
{"smiles": "CCOc1cccc(CNc2ccccc2OC)c1O", "Percent Effect": -50.26}
{"smiles": "CN(Cc1ccccc1OC(F)(F)F)C(=O)C1CC1", "Percent Effect": -112.4}
{"smiles": "CC(C)(C(=O)NCCCC(N)=O)c1cccc(Br)c1", "Percent Effect": -41.82}
{"smiles": "FC(F)(F)c1ccc2nc([C@H]3CCN(C4CCC4)C3)[nH]c2c1", "Percent Effect": 5.22}
{"smiles": "CNc1nc(C)c(C(=O)N2C[C@@H](C(=O)O)[C@H](C3CC3)C2)s1", "Percent Effect": -129.8}
{"smiles": "CC(=O)c1ccc(-n2c(C)cn(CCS(C)(=O)=O)c2=O)cc1", "Percent Effect": 3.074}
{"smiles": "CN1[C@H](CN2CCCC2)C[C@@H]2CN(Cc3ccoc3)CC[C@@H]21.O=C(O)C(F)(F)F.O=C(O)C(F)(F)F.O=C(O)C(F)(F)F", "Percent Effect": 57.43}
{"smiles": "CCSc1cc(C(=O)NCCC(=O)N(C)C)ccn1", "Percent Effect": -118.1}
{"smiles": "Cc1ccnc(N2CCCC(c3nncn3C3CC3)C2)n1", "note": "(stereo not drawn)", "Percent Effect": -51.92}
{"smiles": "CS(=O)(=O)N1C[C@@H]2CC[C@H](C1)N(C/C=C/c1ccc(F)cc1)C2", "Percent Effect": -47.28}
{"smiles": "O=C(O)C(F)(F)F.O=C([C@@H]1CCO[C@@H]2CCN(Cc3cccs3)C[C@H]21)N1CCCCO1", "Percent Effect": -36.32}
{"smiles": "CCN1CC(CN2CCOCC2)Oc2ncccc2C1=O", "note": "(stereo not drawn)", "Percent Effect": -121.7}
{"smiles": "COc1cccc([C@H]2CN(C(C)=O)[C@@H]3CCN(Cc4ccsc4)C[C@H]23)c1.Cl", "Percent Effect": 72.65}
{"smiles": "COCCN1CCCC1c1cccc2c1OCCO2", "note": "(stereo not drawn)", "Percent Effect": -6.29}
{"smiles": "COc1cc(C)c(-c2ccc(F)c3c2OC(CN)C3)cc1C", "note": "(stereo not drawn)", "Percent Effect": 83.54}
{"smiles": "Clc1cc(CN2CCCC(Cn3cncn3)C2)c2ncccc2c1", "note": "(stereo not drawn)", "Percent Effect": 36.9}
{"smiles": "COc1ccc(OC)c(CN2CCC(c3cc(O)nc(C)n3)C2)c1", "note": "(stereo not drawn)", "Percent Effect": -6.514}
{"smiles": "O=C(CCCn1cnc2ccccc2c1=O)Nc1nc[nH]n1", "Percent Effect": -6.042}
{"smiles": "COc1ccc(CN2CC[C@H](c3nnc(-c4ccco4)o3)C2)cc1", "Percent Effect": -19.38}
{"smiles": "Cc1cc(CN2CCC(C3CCN(Cc4cccnc4)CC3)C2)[nH]n1", "note": "(stereo not drawn)", "Percent Effect": 8.003}
{"smiles": "CC(C)C1CCCN1C(=O)c1ccc(-n2ncc(C#N)c2N)cc1", "note": "(stereo not drawn)", "Percent Effect": 71.17}
{"smiles": "COc1ccc2c(ccn2CCC(=O)Nc2ccc(C(N)=O)cc2)c1", "Percent Effect": -55.48}
{"smiles": "CC(C)CN1C[C@H]2N(c3ncccn3)CCC[C@@]2(C(=O)NCC2CC2)C1", "Percent Effect": -72.47}
{"smiles": "COCC1CC2(CCN(CC3CC3)CC2)CN1Cc1csc(C)n1.O=C(O)C(F)(F)F.O=C(O)C(F)(F)F", "note": "(stereo not drawn)", "Percent Effect": 52}
